Assay [1] is described as follows: NCI Yeast Anticancer Drug Screen. Data for the rad50 strain (AID 155).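 Note: 0% = growth of vehicle-only cultures of the same strain.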 The settings on record: S. cerevisiae rad50 strain growth inhibition, stronger effect = higher value. Put shortly:
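Growth of the mutant yeast was measured after compound exposure and referenced to vehicle-treated cultures.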

Assay [2] in a line: NCI Yeast Anticancer Drug Screen. Data for the mec2-1 strain (AID 157). The note with it: S. cerevisiae mec2-1 strain, stronger effect = higher value. The method, boiled down:
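Test agents were screened against the mec2-1 yeast strain, with defined DNA repair or cell cycle alteration. Growth was scored as inhibition against vehicle-only controls.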

A short description of assay [3]: NCI Yeast Anticancer Drug Screen. Data for the sgs1 mgt1 strain (AID 161).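 Note: 0% = growth of cultures given vehicle only.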 The settings on record: S. cerevisiae sgs1 mgt1 strain, stronger effect = higher value. The method, boiled down:
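Inhibition of yeast growth, normalised to vehicle-treated controls, is reported for a strain bearing genetic alterations in DNA damage repair.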

Assay [4] is described as follows: NCI Yeast Anticancer Drug Screen. Data for the cln2 rad14 strain (AID 165).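 Note: 0% = growth equal to vehicle treated cultures.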 The settings on record: S. cerevisiae cln2 rad14 strain, stronger effect = higher value. Put shortly:
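Growth of compound-exposed yeast (cln2 rad14 genotype) measured and expressed as inhibition relative to vehicle.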

Assay [5] can be described thus: NCI Yeast Anticancer Drug Screen. Data for the bub3 strain (AID 167). The note with it: S. cerevisiae bub3 mutant strain, stronger effect = higher value. Put shortly: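 Whole-cell yeast assay. The mutant strain was incubated with compounds, and growth inhibition was determined by comparison with vehicle-treated cells.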
The nature of assay [6]: NCI Yeast Anticancer Drug Screen. Data for the mlh1 rad18 strain (AID 175). The note with it: S. cerevisiae mlh1 rad18 strain growth inhibition, stronger effect = higher value. The method, boiled down: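 In this whole-cell yeast screen, a strain with altered DNA damage repair is challenged with compound, and its growth is measured against matched vehicle-treated controls.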
[7] abbreviates: at 5.0 µM (retest, dose inferred, filed as 0.5).
Where [8] appears, read: at 50.0 µM (retest, dose inferred, filed as 5.0).

About 79,000 compounds went through this panel and 15% of them were active in at least one assay; those are over-represented in the sample as a whole. Unmarked numbers belong to inactive results. The source made the active and inactive calls. Cut-off read from the data, not from the text of the source: active = growth inhibition above about 70%; inactive = the rest.

In the case of `Nc1ccc2c(c1)[nH]c(=O)c1ccc(Cl)cc12`, the growth inhibition was -63% in assay [1] (setting [7]); 94% (active) in assay [1] (setting [8]); 98.2% (active) in assay [1] (at 50.0 µM); -32% in assay [2] (setting [7]); 82% (active) in assay [2] (setting [8]); 90.5% (active) in assay [2] (at 50.0 µM). Further, the growth inhibition is -32% in assay [3] (setting [7]); 83% (active) in assay [3] (setting [8]); 93.1% (active) in assay [3] (at 50.0 µM); -30% in assay [4] (setting [7]); 85% (active) in assay [4] (setting [8]); 92.5% (active) in assay [4] (at 50.0 µM). In addition, the growth inhibition in assay [5] (setting [7]) was -52%; in assay [5] (setting [8]), 91% (active); in assay [5] (at 50.0 µM) it was 78.9% (active); in assay [6] (setting [7]), -56%; in assay [6] (setting [8]) it was 93% (active); in assay [6] (at 50.0 µM), 97% (active).
With `CCCNC(=O)c1cc2ccccc2cc1C(=O)OC`, the growth inhibition in assay [1] (setting [7]) is 59%; in assay [1] (setting [8]), 90% (active); in assay [1] (at 50.0 µM) it was 86% (active); in assay [2] (setting [7]) it was 48%; in assay [2] (setting [8]), 90% (active); in assay [2] (at 50.0 µM), 88.5% (active). For the same compound, the growth inhibition in assay [3] (setting [7]) was 51%; in assay [3] (setting [8]), 95% (active); in assay [3] (at 50.0 µM), 81.9% (active); in assay [4] (setting [7]), 49%; in assay [4] (setting [8]), 74% (active); in assay [4] (at 50.0 µM), 81.1% (active). The growth inhibition was 68% in assay [5] (setting [7]); 94% (active) in assay [5] (setting [8]); 88.3% (active) in assay [5] (at 50.0 µM); 65% in assay [6] (setting [7]); 94% (active) in assay [6] (setting [8]); 86.2% (active) in assay [6] (at 50.0 µM).
Turning to `COc1ccccc1NC(=O)C1=C(C)NC(C)=C(C(=O)Nc2ccccc2OC)C1c1ccc(C2C(C(=O)Nc3ccccc3OC)=C(C)NC(C)=C2C(=O)Nc2ccccc2OC)cc1`, the growth inhibition in assay [1] (setting [7]) is 50%; in assay [1] (setting [8]), 86% (active); in assay [1] (at 50.0 µM) it was 75.8% (active); in assay [2] (setting [7]), 31%; in assay [2] (setting [8]), 94% (active); in assay [2] (at 50.0 µM), 81.2% (active). In addition, the growth inhibition is 37% in assay [3] (setting [7]); 92% (active) in assay [3] (setting [8]); 77.5% (active) in assay [3] (at 50.0 µM); 38% in assay [4] (setting [7]); 77% (active) in assay [4] (setting [8]); 44.2% in assay [4] (at 50.0 µM). The growth inhibition in assay [5] (setting [7]) was 40%; in assay [5] (setting [8]), 95% (active); in assay [5] (at 50.0 µM), 85.2% (active); in assay [6] (setting [7]), 41%; in assay [6] (setting [8]), 95% (active); in assay [6] (at 50.0 µM) it was 47.9%.
With `Cc1cc([N+](=O)[O-])cc(C)c1OC(=O)Nc1c(Cl)cccc1Cl`, the growth inhibition in assay [1] (setting [7]) was 37%; in assay [1] (setting [8]), 37%; in assay [1] (at 50.0 µM) it was 31.6%; in assay [2] (setting [7]) it was 30%; in assay [2] (setting [8]), 45%; in assay [2] (at 50.0 µM), 22.1%. Moreover, the growth inhibition in assay [3] (setting [7]) is 46%; in assay [3] (setting [8]), 71% (active); in assay [3] (at 50.0 µM), 55.4%; in assay [4] (setting [7]), 32%; in assay [4] (setting [8]), 36%; in assay [4] (at 50.0 µM) it was 22.1%. For the same compound, the growth inhibition was 24% in assay [5] (setting [7]); 68% in assay [5] (setting [8]); 23.1% in assay [5] (at 50.0 µM); 48% in assay [6] (setting [7]); 56% in assay [6] (setting [8]); 24.1% in assay [6] (at 50.0 µM).
In the case of `Cn1c(CN(Cc2nc3ccccc3n2C)Cc2nc3ccccc3n2C)nc2ccccc21`, the growth inhibition was 7% in assay [1] (setting [7]); 73% (active) in assay [1] (setting [8]); 76.7% (active) in assay [1] (at 50.0 µM); 2% in assay [2] (setting [7]); 85% (active) in assay [2] (setting [8]); 87.9% (active) in assay [2] (at 50.0 µM). Moreover, the growth inhibition in assay [3] (setting [7]) is 3%; in assay [3] (setting [8]) it was 72% (active); in assay [3] (at 50.0 µM) it was 69.7%; in assay [4] (setting [7]), 3%; in assay [4] (setting [8]), 89% (active); in assay [4] (at 50.0 µM), 68.8%. The growth inhibition in assay [5] (setting [7]) was 4%; in assay [5] (setting [8]), 47%; in assay [5] (at 50.0 µM), 56.2%; in assay [6] (setting [7]), 3%; in assay [6] (setting [8]), 80% (active); in assay [6] (at 50.0 µM) it was 56%.
Turning to `COc1nc(NC2OCC(O)C(O)C2O)c(Cl)c(=O)n1C` (configuration not stated), the growth inhibition is 0% in assay [1] (setting [7]); -1% in assay [1] (setting [8]); -15.4% in assay [1] (at 50.0 µM); -1% in assay [2] (setting [7]); -5% in assay [2] (setting [8]); -3.7% in assay [2] (at 50.0 µM). For the same compound, the growth inhibition in assay [3] (setting [7]) was -2%; in assay [3] (setting [8]) it was -3%; in assay [3] (at 50.0 µM), 11.4%; in assay [4] (setting [7]), -1%; in assay [4] (setting [8]), -3%; in assay [4] (at 50.0 µM), 30.4%. In addition, the growth inhibition in assay [5] (setting [7]) was -2%; in assay [5] (setting [8]), -4%; in assay [5] (at 50.0 µM), 10.2%; in assay [6] (setting [7]), -5%; in assay [6] (setting [8]) it was -7%; in assay [6] (at 50.0 µM), -7.85%.
On to `O=C(O)c1ccccc1/C=N/O`, for which the growth inhibition is 1% in assay [1] (setting [7]); -4% in assay [1] (setting [8]); 1.5% in assay [1] (at 50.0 µM); 2% in assay [2] (setting [7]); -2% in assay [2] (setting [8]); -4.2% in assay [2] (at 50.0 µM). Further, the growth inhibition in assay [3] (setting [7]) was 0%; in assay [3] (setting [8]) it was -2%; in assay [3] (at 50.0 µM), 3%; in assay [4] (setting [7]), -2%; in assay [4] (setting [8]), 1%; in assay [4] (at 50.0 µM), 93% (active). For the same compound, the growth inhibition in assay [5] (setting [7]) is 0%; in assay [5] (setting [8]) it was -1%; in assay [5] (at 50.0 µM), 4.4%; in assay [6] (setting [7]), 0%; in assay [6] (setting [8]), -3%; in assay [6] (at 50.0 µM), 6.7%.
With `CN(C(=O)c1ccc(Cl)cc1)C(=S)N1CCN(c2ccccc2)CC1`, the growth inhibition in assay [1] (setting [7]) is -11%; in assay [1] (setting [8]), 72% (active); in assay [1] (at 50.0 µM), 80.3% (active); in assay [2] (setting [7]), -5%; in assay [2] (setting [8]) it was 80% (active); in assay [2] (at 50.0 µM), 74.1% (active). In addition, the growth inhibition in assay [3] (setting [7]) is -16%; in assay [3] (setting [8]), 82% (active); in assay [3] (at 50.0 µM) it was 79% (active); in assay [4] (setting [7]) it was 3%; in assay [4] (setting [8]), 41%; in assay [4] (at 50.0 µM), 61.2%. The growth inhibition is 1% in assay [5] (setting [7]); 88% (active) in assay [5] (setting [8]); 63.5% in assay [5] (at 50.0 µM); -10% in assay [6] (setting [7]); 89% (active) in assay [6] (setting [8]); 72.5% (active) in assay [6] (at 50.0 µM).
Consider `CCCc1cc2c(cc1O)CC[C@@H]1[C@@H]2CC[C@]2(C)[C@@H](O)CC[C@@H]12`, for which the growth inhibition in assay [1] (setting [7]) was -25%; in assay [1] (setting [8]), 96% (active); in assay [1] (at 50.0 µM), 86.5% (active); in assay [2] (setting [7]) it was -30%; in assay [2] (setting [8]) it was 96% (active); in assay [2] (at 50.0 µM), 85.8% (active). Further, the growth inhibition in assay [3] (setting [7]) is -30%; in assay [3] (setting [8]), 98% (active); in assay [3] (at 50.0 µM), 84.5% (active); in assay [4] (setting [7]), -4%; in assay [4] (setting [8]), 77% (active); in assay [4] (at 50.0 µM) it was 88.5% (active). For the same compound, the growth inhibition in assay [5] (setting [7]) is -33%; in assay [5] (setting [8]), 97% (active); in assay [5] (at 50.0 µM) it was 87.6% (active); in assay [6] (setting [7]), -46%; in assay [6] (setting [8]), 96% (active); in assay [6] (at 50.0 µM), 80.7% (active).

Values taken from PubChem BioAssay (NCI).
